Out of some 5,500 compounds screened, about 2,000 (36%) were called active. Not shown: some 18% with an inconclusive outcome. No stated cut-off is given here; in the data, active means normalized growth mostly below about 0.91 (no sharp cut-off); inconclusive means no clear call, values can overlap the other calls; inactive means mostly above about 0.92. The list shows a part of the results.
Assay: chemical genetic growth profiling, strain panel (AID 1159580);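 further: tested at 20 µM; growth read once vehicle control cultures reached saturation at 30 °C; 1 = growth at the plate median or of vehicle wells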
Settings: S. cerevisiae deletion strains, growth OD

Measured: normalized growth

CC[C@]1(O)CC2CN(CCc3c([nH]c4ccccc34)[C@@](C(=O)OC)(c3cc4c(cc3OC)N(C)[C@H]3[C@@](O)(C(=O)OC)[C@H](OC(C)=O)[C@]5(CC)C=CCN6CC[C@]43[C@@H]65)C2)C1 (stereo not given in full)
inactive: locus YAL021C, strain ccr4, stronger effect = lower value 1 | locus YAL026C, strain drs2, stronger effect = lower value 0.948 | locus YAL030W, strain snc1, stronger effect = lower value 0.985 | locus YBL061C, strain skt5, stronger effect = lower value 0.975 | locus YBR009C, strain hhf1, stronger effect = lower value 0.941 | locus YBR023C, strain chs3, stronger effect = lower value 0.984 | locus YBR171W, strain sec66, stronger effect = lower value 0.959 | locus YBR231C, strain swc5, stronger effect = lower value 0.982 | locus YBR279W, strain paf1, stronger effect = lower value 0.98 | locus YCL011C, strain gbp2, stronger effect = lower value 0.983 | locus YCL016C, strain dcc1, stronger effect = lower value 1.01 | locus YCL061C, strain MRC1, stronger effect = lower value 1.02 | locus YCL069W, strain vba3, stronger effect = lower value 0.969 | locus YCR088W, strain abp1, stronger effect = lower value 0.974 | locus YDL005C, strain med2, stronger effect = lower value 0.972 | locus YDL040C, strain nat1, stronger effect = lower value 0.969 | locus YDR001C, strain nth1, stronger effect = lower value 0.973 | locus YDR069C, strain doa4, stronger effect = lower value 1 | locus YDR137W, strain rgp1, stronger effect = lower value 0.979 | locus YDR159W, strain sac3, stronger effect = lower value 0.928 | locus YDR195W, strain ref2 0.951 | locus YDR297W, strain sur2, stronger effect = lower value 0.975 | locus YDR334W, strain swr1, stronger effect = lower value 0.955 | locus YDR335W, strain msn5, stronger effect = lower value 0.981 | locus YDR392W, strain spt3, stronger effect = lower value 0.859 | locus YEL003W, strain gim4, stronger effect = lower value 0.954 | locus YEL037C, strain rad23, stronger effect = lower value 0.963 | locus YEL061C, strain CIN8 (second series), stronger effect = lower value 0.962 | locus YER015W, strain faa2, stronger effect = lower value 0.961 | locus YER016W, strain bim1, stronger effect = lower value 0.989 | locus YER111C, strain swi4, stronger effect = lower value 0.972 | locus YER155C, strain BEM2 (second series), stronger effect = lower value 0.907 | locus YFR010W, strain ubp6, stronger effect = lower value 0.948 | locus YGL167C, strain pmr1, stronger effect = lower value 0.972 | locus YGL173C, strain kem1, stronger effect = lower value 0.976 | locus YGL227W, strain vid30, stronger effect = lower value 0.947 | locus YGL240W, strain doc1, stronger effect = lower value 0.954 | locus YGL253W, strain hxk2, stronger effect = lower value 1.01 | locus YHR013C, strain ard1, stronger effect = lower value 0.949 | locus YHR027C, strain rpn1, stronger effect = lower value 0.957 | locus YHR030C, strain SLT2, stronger effect = lower value 0.991 | locus YHR079C, strain IRE1, stronger effect = lower value 0.975 | locus YHR142W, strain chs7, stronger effect = lower value 1.02 | locus YJL092W, strain hpr5, stronger effect = lower value 0.973 | locus YJL095W, strain BCK1 (second series), stronger effect = lower value 0.978 | locus YJL095W, strain BCK1, stronger effect = lower value 0.992 | locus YJL115W, strain asf1, stronger effect = lower value 0.956 | locus YJL129C, strain trk1, stronger effect = lower value 0.986 | locus YJL154C, strain vps35, stronger effect = lower value 0.965 | locus YJL164C, strain tpk1, stronger effect = lower value 0.956 | locus YJL166W, strain qcr8, stronger effect = lower value 0.998 | locus YJL187C, strain SWE1, stronger effect = lower value 0.974 | locus YJR066W, strain TOR1, stronger effect = lower value 0.965 | locus YKL160W, strain elf1, stronger effect = lower value 1.05 | locus YKR026C, strain gcn3, stronger effect = lower value 0.975 | locus YKR091W, strain srl3, stronger effect = lower value 0.98 | locus YLL001W, strain dnm1, stronger effect = lower value 1.05 | locus YLL026W, stronger effect = lower value 0.979 | locus YLL041C, strain sdh2, stronger effect = lower value 0.964 | locus YLR027C, strain aat2, stronger effect = lower value 0.987 | locus YLR113W, strain HOG1, stronger effect = lower value 0.955 | locus YLR221C, strain rsa3, stronger effect = lower value 1.04 | locus YLR258W, strain gsy2, stronger effect = lower value 0.979 | locus YLR262C, strain YPT6 (second series), stronger effect = lower value 0.968 | locus YLR320W, strain mms22, stronger effect = lower value 1.04 | locus YLR342W, strain FKS1, stronger effect = lower value 0.977 | locus YLR357W, strain rsc2, stronger effect = lower value 0.974 | locus YLR370C, strain arc18, stronger effect = lower value 0.989 | locus YLR384C, strain iki3, stronger effect = lower value 0.967 | locus YML120C, strain ndi1, stronger effect = lower value 1.01 | locus YMR058W, strain fet3, stronger effect = lower value 0.977 | locus YMR125W, strain sto1, stronger effect = lower value 1.02 | locus YMR129W, stronger effect = lower value 0.967 | locus YMR205C, strain PFK2, stronger effect = lower value 1.01 | locus YMR231W, strain pep5, stronger effect = lower value 0.966 | locus YNL071W, strain lat1, stronger effect = lower value 0.963 | locus YNL183C, strain NPR1, stronger effect = lower value 0.928 | locus YNL209W, strain ssb2, stronger effect = lower value 0.973 | locus YNL248C, strain rpa49, stronger effect = lower value 1.04 | locus YNL322C, strain KRE1 (second series), stronger effect = lower value 0.977 | locus YNR049C, strain mso1, stronger effect = lower value 0.969 | locus YOR001W, strain rrp6, stronger effect = lower value 0.923 | locus YOR070C, strain gyp1, stronger effect = lower value 1 | locus YOR080W, strain dia2, stronger effect = lower value 0.96 | locus YOR083W, strain WHI5, stronger effect = lower value 1.04 | locus YOR106W, strain vam3, stronger effect = lower value 1.03 | locus YOR231W, strain MKK1, stronger effect = lower value 0.952 | locus YOR265W, strain rbl2, stronger effect = lower value 0.987 | locus YOR270C, strain vph1, stronger effect = lower value 1.06 | locus YOR290C, strain snf2, stronger effect = lower value 1.01 | locus YPL051W, strain arl3, stronger effect = lower value 1.01 | locus YPL078C, strain atp4, stronger effect = lower value 1.04 | locus YPL106C, strain sse1, stronger effect = lower value 0.931 | locus YPL240C, strain hsp82, stronger effect = lower value 0.963 | locus YPL256C, strain CLN2, stronger effect = lower value 0.942
